Source: PubChem BioAssay (Tox21)
Unmarked numbers belong to inactive results. Results filed as inconclusive are left out. A call without a number means that no potency is given here. The source made the active and inactive calls. Unless noted, calls come from the whole dose curve; as a rule, active = well fitted curve in the direction sought with a large enough effect in the repeat runs; inconclusive = weak or mixed curves; inactive = no such curve, though single readings can be large; an effect the other way counts as inactive or inconclusive.

Key:
[1] = qHTS assay to identify small molecule agonists of the constitutive androstane receptor (CAR) signaling pathway - cell viability counter screen (AID 1224836); note: nearly all actives have a fitted effect of over 45% in size
Summary of the method: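 Counter screen multiplexed with the CAR reporter readout: HepG2 cells co-transfected with hCAR and the CYP2B6-2.2kb construct receive a 15-concentration compound series and 0.75 uM PK11195 (final), then CellTiter-Fluor fluorescence is read after 23 h.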

[2] = qHTS assay to identify small molecule antagonists of the constitutive androstane receptor (CAR) signaling pathway - cell viability counter screen (AID 1224837); note: nearly all actives have a fitted effect of over 45% in size
Summary of the method: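 Viability was measured with CellTiter-Fluor in a HepG2 line carrying stably transfected hCAR and a CYP2B6-2.2kb construct. Cells were exposed for 23 hr at 37 C to 15 compound concentrations with 50 nM CITCO as agonist.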

[3] = target: Nuclear receptor subfamily 1 group I member 3 (Homo sapiens) (UniProt Q14994); experiment: qHTS assay to identify small molecule antagonists of the constitutive androstane receptor (CAR) signaling pathway (AID 1224838);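 note: HepG2 cells stably expressing hCAR with CYP2B6 luciferase reporter stimulated by CITCO; nearly all actives have a fitted effect of over 40% in size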
Summary of the method: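 Antagonist mode used CITCO at a final 50 nM to activate CAR in human hepatoma HepG2 cells carrying stable hCAR and a 2.2 kb CYP2B6 promoter-luciferase construct. Compounds were tested at 15 concentrations over 24 h, with luminescence as the end point.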

[4] = qHTS assay to identify small molecule antagonists of the estrogen related receptor signaling pathway with the pleiotropic PPARgamma coactivator (PGC) from Tox21 10K library (AID 1224841; call rule not given here; note: actives are mostly falling curves and most rising ones were filed inactive; nearly all actives have a fitted effect of over 50% in size)
Summary of the method: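 Steps: plate 2,000 PGC/ERR cells per well; incubate 6 h at 37 C with 5% CO2; transfer compounds from DMSO stocks by pin tool; incubate 18 h at 37 C; add One-Glo; measure luminescence 30 min later.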

[5] = qHTS assay to identify small molecule agonists of the hypoxia (HIF-1) signaling pathway - cell viability counter screen (AID 1224844; calls by dose curve; note: nearly all actives have a fitted effect of over 50% in size)
Summary of the method: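 Cytotoxicity was measured in parallel with the HRE-driven beta-lactamase readout: after 17 hrs of compound exposure at 37C, HRE-bla ME-180 cells received CellTiter-Glo and luminescence was recorded 30 min later.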

[6] = qHTS assay to identify small molecule agonists of H2AX (AID 1224845; active = well fitted activation curve with a large enough effect in the signal ratio in the repeat runs, not every such curve was filed as active; the % refers to the signal ratio; note: potency is the fitted concentration of half-maximal effect)
Summary of the method: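 Phospho-H2AX Ser139 measured by HTRF (ex 320 nm; em 665 and 620 nm) after 24 hr antibody incubation. Compounds, 15 concentrations, 0.76% DMSO, were applied to CHO-K1 cells for 3hr at 37C before lysis.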

[7] = qHTS assay to identify small molecule antagonists of the estrogen related receptor (ERR) signaling pathway from Tox21 library (AID 1224848); note: nearly all actives have a fitted effect of over 50% in size
Summary of the method: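 ERR cell line, 2,000 cells/well. 6 h settle, then compound (DMSO) added; 18 h at 37 C; ONE-Glo luminescence after 30 min RT.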

[8] = qHTS assay to identify small molecule agonists of the estrogen related receptor (ERR) signaling pathway from Tox21 library (AID 1224849; calls by dose curve; note: nearly all actives have a fitted effect of over 15% in size); settings: ERR reporter cell line, ONE-Glo luciferase, 18 h; at 92.4 µM (top of the series) unless noted
Summary of the method: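 Cells carrying the ERR reporter were plated and allowed to settle for 6 h, exposed to library compounds for 18 h at 37 C, then lysed with ONE-Glo and luminescence measured.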

[9] = qHTS RealTime-Glo MT Cell Viability Assay in HEK293 cells - 32 hour (AID 1224868); note: top concentration of the series differs between compounds; nearly all actives have a fitted effect of over 50% in size
Summary of the method: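 Tox21 10K qHTS, HEK293, 600 cells/well, RealTime-Glo reagent co-dispensed with cells; 5 h preincubation, compound by pintool, 37 C, luminescence at 0–40 h.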

[10] = A CellTox Green Cytotoxicity Assay to monitor cytotoxicity in HEK293 cells - 0 hour (AID 1224869); note: nearly all actives have a fitted effect of over 50% in size
Summary of the method: (§1)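 Cells (HEK293, 600/well) and dye reagent are dispensed together. After 5 h at 37 C, 23 nL compound is pinned in. Plates stay at 37 C for 40 h with fluorescence read at 0h, 8h, 16h, 24h, 32h and 40h.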

[11] = qHTS RealTime-Glo MT Cell Viability Assay in HepG2 cells - 40 hour (AID 1224870); note: nearly all actives have a fitted effect of over 50% in size
Summary of the method: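 Real-time viability: cells seeded at 600 per well together with NanoLuc and cell-permeant prosubstrate, compounds added after 5 h incubation. Luminescence tracked at 0, 8, 16, 24, 32 and 40 h of exposure.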

[12] = target: Nuclear receptor subfamily 1 group I member 3 (Homo sapiens) (UniProt Q14994); experiment: qHTS assay to identify small molecule agonists of the constitutive androstane receptor (CAR) signaling pathway (AID 1224839); note: nearly all actives have a fitted effect of over 15% in size
Summary of the method: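 A 15-concentration quantitative screen uses HepG2 cells co-transfected stably with human CAR and CYP2B6-2.2kb reporter. Treatment lasts 24 h with 0.75 uM PK11195 final present; ONE-Glo luminescence is the signal.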

[13] = qHTS assay to identify small molecule antagonists of the estrogen related receptor signaling pathway with the pleiotropic PPARgamma coactivator (PGC) from Tox21 10K library - cell viability counter screen (AID 1224840; active = well fitted cell-killing curve with a large enough effect in the repeat runs, not every such curve was filed as active; note: nearly all actives have a fitted effect of over 40% in size)
Summary of the method: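 Multiplexed viability counter screen in the PGC/ERR cell line: cells treated with DMSO-dissolved compounds for 17.5 hours at 37 C, then viability measured as CellTiter-Fluor fluorescence.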

[14] = qHTS assay to identify small molecule agonists of the hypoxia (HIF-1) signaling pathway (AID 1224846; active = well fitted activation curve with a large enough effect in the signal ratio in the repeat runs, not every such curve was filed as active; the % refers to the signal ratio)
Summary of the method: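 Compounds from the Tox21 10K library, dissolved in DMSO, are tested for induction of a hypoxia response element–controlled beta-lactamase reporter in ME-180 cells. Exposure lasts 17 hrs at 37C after a 5 hr settling period, followed by CCF4-AM FRET substrate.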

[15] = qHTS assay to identify small molecule agonists of H2AX - cell viability counter screen (AID 1224847; calls by dose curve; note: top concentration of the series differs between compounds; nearly all actives have a fitted effect of over 30% in size)
Summary of the method: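 We seed wild-type CHO-K1 cells overnight, treat them for 3 hr at 37C with compounds in 15-concentration series, and quantify remaining viability by CellTiter-Glo luminescence.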

[16] = target: Thyrotropin receptor (Homo sapiens) (UniProt P16473); experiment: qHTS assay to identify small molecule agonists of the thyroid stimulating hormone receptor (TSHR) signaling pathway (AID 1224843; calls by dose curve; note: nearly all actives have a fitted effect of over 45% in size)
Summary of the method: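 A cell-based cAMP HTRF format was run in TSHR-transfected HEK293 cells, 800 per well. Treatment: 30 min, room temperature. Detection: 1 h with labelled cAMP and anti-cAMP cryptate. Concentration-response over 15 points, three replicates.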

[17] = qHTS RealTime-Glo MT Cell Viability Assay in HepG2 cells - 24 hour (AID 1224867); note: nearly all actives have a fitted effect of over 50% in size
Summary of the method: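 Cells + NanoLuc/prosubstrate dispensed (600 cells/well) → 5 h at 37 C/5% CO2 → compounds in DMSO transferred → 40 h incubation at 37 C, luminescence read at 0, 8, 16, 24, 32, 40 h.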

[18] = A CellTox Green Cytotoxicity Assay to monitor cytotoxicity in HEK293 cells - 40 hour (AID 1224871); note: nearly all actives have a fitted effect of over 45% in size
Summary of the method: as §1

[19] = qHTS assay to identify small molecule agonists of the estrogen related receptor signaling pathway with the pleiotropic PPARgamma coactivator (PGC) from Tox21 10K library (AID 1224842); note: nearly all actives have a fitted effect of over 15% in size
Summary of the method: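 Luminescence from One-Glo (30 min, room temperature) measured after PGC/ERR cells had 18 h at 37 C with pinned compound (23 nL in DMSO). Cells had been seeded at 2,000 per well and pre-incubated 6 h.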

Chain of Nuclear receptor subfamily 1 group I member 3 (Homo sapiens) (Q14994 whole entry, looked up): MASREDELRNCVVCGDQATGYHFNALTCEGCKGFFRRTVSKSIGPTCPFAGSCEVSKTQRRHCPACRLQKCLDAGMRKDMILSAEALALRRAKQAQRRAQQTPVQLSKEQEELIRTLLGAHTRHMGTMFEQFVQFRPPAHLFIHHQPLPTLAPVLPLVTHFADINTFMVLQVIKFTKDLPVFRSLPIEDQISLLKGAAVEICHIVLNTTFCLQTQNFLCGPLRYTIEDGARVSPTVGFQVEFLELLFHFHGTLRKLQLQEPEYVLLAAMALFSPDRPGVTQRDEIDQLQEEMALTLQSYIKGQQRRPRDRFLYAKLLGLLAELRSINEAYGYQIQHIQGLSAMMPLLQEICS
Chain of Thyrotropin receptor (Homo sapiens) (P16473 whole entry, looked up): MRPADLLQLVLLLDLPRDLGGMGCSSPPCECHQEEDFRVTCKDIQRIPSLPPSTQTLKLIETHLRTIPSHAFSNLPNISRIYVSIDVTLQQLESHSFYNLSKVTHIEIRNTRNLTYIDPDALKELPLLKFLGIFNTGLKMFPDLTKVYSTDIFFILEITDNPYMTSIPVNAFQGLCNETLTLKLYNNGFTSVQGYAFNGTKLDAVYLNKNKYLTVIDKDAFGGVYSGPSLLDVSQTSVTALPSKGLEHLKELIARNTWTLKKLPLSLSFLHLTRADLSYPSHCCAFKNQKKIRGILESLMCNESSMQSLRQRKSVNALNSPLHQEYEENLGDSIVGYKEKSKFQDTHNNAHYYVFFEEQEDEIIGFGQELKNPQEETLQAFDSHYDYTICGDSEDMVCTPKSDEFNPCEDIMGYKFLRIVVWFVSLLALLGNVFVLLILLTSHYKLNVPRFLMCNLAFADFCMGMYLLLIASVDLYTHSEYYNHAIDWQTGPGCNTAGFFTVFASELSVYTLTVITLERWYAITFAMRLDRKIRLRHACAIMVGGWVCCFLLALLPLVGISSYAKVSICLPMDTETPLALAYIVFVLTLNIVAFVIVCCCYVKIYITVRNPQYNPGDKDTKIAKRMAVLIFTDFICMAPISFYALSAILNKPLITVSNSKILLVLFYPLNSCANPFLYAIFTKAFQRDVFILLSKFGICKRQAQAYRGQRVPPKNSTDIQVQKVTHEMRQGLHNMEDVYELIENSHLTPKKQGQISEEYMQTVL

In the case of `Cc1c(-c2cccnc2)c2ccccc2n1CCCCC(=O)O`, the Potency [1] is reported as “inactive”, the Potency [2] is reported as “inactive” and the Potency [3] is reported as “inactive”. For the same molecule, the Potency [4] was “inactive”, the Potency [5] was “inactive” and the Potency [6] was “inactive”. For the same molecule, the Potency [7] was “inactive”, the activity change, positive = activation [8] was -5.77% and the Potency [9] was “inactive”. For the same molecule, the Potency [10] was “inactive” and the Potency [11] was “inactive”.
In the case of `SCCOCCOCCS`, the Potency [1] is reported as “inactive”, the Potency [3] is reported as “inactive” and the Potency [12] is reported as “inactive”. The Potency [13] was “inactive”, the Potency [5] was “inactive” and the outcome [14] was “inactive”. The Potency [15] was “inactive”, the Potency [9] was “inactive” and the Potency [10] was “inactive”.
For `C/C(=C\C(C)CC(C)CC(C)C)C1CC(=O)OC1=O` (stereo unspecified), the Potency [1] was “inactive”, the Potency [2] was “inactive” and the Potency [13] was “inactive”. The Potency [16] was “inactive”, the Potency [5] was “inactive” and the Potency [6] was “inactive”. The outcome [14] was “inactive”, the Potency [15] was “inactive” and the outcome [17] was “inactive”. For the same molecule, the Potency [9] was “inactive”, the Potency [10] was “inactive” and the Potency [11] was “inactive”. For the same molecule, the Potency [18] was “inactive”.
In the case of `O=[N+]([O-])c1ccccc1CCO`, the Potency [1] is reported as “inactive”, the Potency [2] is reported as “inactive” and the Potency [13] is reported as “inactive”. For the same molecule, the Potency [16] was “inactive”, the Potency [5] was “inactive” and the Potency [6] was “inactive”. For the same molecule, the outcome [14] was “inactive”, the Potency [15] was “inactive” and the outcome [17] was “inactive”. The Potency [9] was “inactive”, the Potency [10] was “inactive” and the Potency [11] was “inactive”. The Potency [18] was “inactive”.
In the case of `O=C(O)c1ccc2cc(O)ccc2c1`, the Potency [1] is reported as “inactive”, the Potency [3] is reported as “inactive” and the Potency [12] is reported as “inactive”. The Potency [13] was “inactive”, the Potency [5] was “inactive” and the outcome [14] was “inactive”. The outcome [17] was “inactive”, the Potency [9] was “inactive” and the Potency [10] was “inactive”. The Potency [11] was “inactive”.
In the case of `O=C(O)COCC(=O)O`, the Potency [1] is reported as “inactive”, the Potency [3] is reported as “inactive” and the Potency [12] is reported as “inactive”. The Potency [13] was “inactive”, the Potency [16] was “inactive” and the Potency [5] was “inactive”. The outcome [14] was “inactive”, the Potency [15] was “inactive” and the outcome [17] was “inactive”. For the same molecule, the Potency [9] was “inactive”, the Potency [10] was “inactive” and the Potency [11] was “inactive”.
For `CCCCCC1CCC(=O)O1` (stereo unspecified), the Potency [1] was “inactive”, the Potency [2] was “inactive” and the Potency [13] was “inactive”. The Potency [4] was “inactive”, the Potency [19] was “inactive” and the Potency [16] was “inactive”. The Potency [6] was “inactive”, the outcome [14] was “inactive” and the Potency [15] was “inactive”. For the same molecule, the Potency [7] was “inactive”, the activity change, positive = activation [8] was 4.33% and the outcome [17] was “inactive”. The Potency [9] was “inactive”, the Potency [10] was “inactive” and the Potency [11] was “inactive”. The Potency [18] was “inactive”.
For `CC(C)(O)C(=O)O`, the Potency [1] was “inactive”, the Potency [2] was “inactive” and the Potency [3] was “inactive”. For the same molecule, the Potency [12] was “inactive”, the Potency [13] was “inactive” and the Potency [5] was “inactive”. The Potency [6] was “inactive”, the outcome [14] was “inactive” and the Potency [15] was “inactive”. The outcome [17] was “inactive”, the Potency [10] was “inactive” and the Potency [11] was “inactive”. The Potency [18] was “inactive”.
In the case of `O=c1[nH]nc(-c2ccc([N+](=O)[O-])o2)o1`, the Potency [3] is reported as “inactive”, the Potency [19] is reported as “inactive” and the Potency [5] is reported as “inactive”. For the same molecule, the Potency [15] was “inactive”, the activity change, positive = activation [8] was -20.3% and the outcome [17] was “inactive”. For the same molecule, the Potency [10] was “inactive” and the Potency [18] was “inactive”.
For `CCOCCn1c(N2CCCN(C)CC2)nc2ccccc21`, the Potency [1] was “inactive”, the Potency [2] was “inactive” and the Potency [13] was “inactive”. For the same molecule, the Potency [6] was “inactive”, the outcome [14] was “inactive” and the Potency [15] was “inactive”. For the same molecule, the outcome [17] was “inactive”, the Potency [9] was “inactive” and the Potency [10] was “inactive”. The Potency [11] was “inactive” and the Potency [18] was “inactive”.
For `Oc1ccc(Oc2ccccc2)cc1`, the Potency [1] was “inactive”, the Potency [2] was “inactive” and the Potency [3] was “inactive”. The Potency [16] was “inactive”, the Potency [5] was “inactive” and the Potency [6] was 38.1 µM (active). The outcome [14] was “inactive”, the outcome [17] was “inactive” and the Potency [10] was “inactive”. For the same molecule, the Potency [11] was “inactive”.
